# NIH3T3 tox = Cytotoxic Profiling in NIH 3T3 Cell Line of Diverse Libraries Using Quantitative High-Throughput Screening; NIH 3T3 viability, CellTiter-Glo ATP luminescence, 48-72 h; Potency, µM (doses to about 96.7 µM), inactives show at the highest dose activity change, negative = cytotoxicity, actives largely listed as inhibitors; 94,000 compounds, 4.3% hits; AID 1345082, 2018; note: % is set by controls: 0 for no effect and ±100 for the full control effect; nearly all actives have a fitted effect of over 55% in size
#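 Luminescent ATP readout (CellTiter-Glo, 10 min RT) after 48 or 72 hr compound exposure of NIH 3T3 cells seeded at 400 cells/well in 1536-well format; quantitative HTS.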
# Luciferase inh = Firefly luciferase inhibition profiling of diverse chemical library using quantitative high-throughput screening; purified P. pyralis luciferase, luminescence, biochemical; Potency, µM (series often up to 115 µM), actives largely listed as inhibitors; 76,000 compounds, 2.5% hits; note: % is set by controls: 0 for no effect and ±100 for the full control effect; nearly all actives have a fitted effect of over 65% in size
#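 Purified 10nM P. pyralis luciferase with 10uM D-luciferin and 10uM ATP in 50mM Tris acetate pH 7.5, 10mM Mg acetate, 0.01% Tween-20, 0.05% BSA. qHTS titration; luminescence read by CCD imager.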
# GPT2 inh = Primary qHTS assay for inhibitors of Glutamate pyruvate transaminase 2 (GPT2); Alanine aminotransferase 2 (Homo sapiens), Q8TD30; Recombinant GPT2, coupled pyruvate oxidase/HRP Amplex Red fluorescence; Potency, µM (titrated, usually from 57.7 µM), inactives show at the highest dose activity change, negative = inhibition, actives largely listed as inhibitors; 100,000 compounds, 0.25% hits; note: % is set by controls: 0 for no effect and ±100 for the full control effect; nearly all actives have a fitted effect of over 60% in size
# Target sequence (Q8TD30 whole entry, looked up): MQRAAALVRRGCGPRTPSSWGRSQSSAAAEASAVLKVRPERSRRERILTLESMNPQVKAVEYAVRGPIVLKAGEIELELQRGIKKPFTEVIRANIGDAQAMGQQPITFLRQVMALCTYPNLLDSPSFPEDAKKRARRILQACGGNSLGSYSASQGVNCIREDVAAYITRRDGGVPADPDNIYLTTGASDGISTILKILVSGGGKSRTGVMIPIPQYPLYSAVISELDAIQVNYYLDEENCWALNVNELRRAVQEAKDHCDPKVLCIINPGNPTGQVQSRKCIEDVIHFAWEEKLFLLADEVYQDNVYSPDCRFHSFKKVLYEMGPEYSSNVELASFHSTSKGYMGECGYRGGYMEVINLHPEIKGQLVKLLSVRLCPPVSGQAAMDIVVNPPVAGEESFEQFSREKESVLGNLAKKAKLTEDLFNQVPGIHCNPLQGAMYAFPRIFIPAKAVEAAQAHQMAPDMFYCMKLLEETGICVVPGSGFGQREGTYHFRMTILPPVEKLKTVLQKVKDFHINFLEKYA
#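 Fluorescence read-out: pyruvate from GPT2 turnover coupled to pyruvate oxidase, HRP and Amplex Red (0.2mM ThPP, 0.2U/mL PO and HRP, 50uM Amplex final). Substrates 250uM a-KG, 2mM L-alanine; enzyme 10ng/uL; 30 min RT.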
# HEK cytotox = Cytotoxic Profiling in HEK 293 Cell Line of Diverse Libraries Using Quantitative High-Throughput Screening; HEK 293 viability, ATP luminescence (CellTiter-Glo), 48-72 h; Potency, µM (highest dose often 115 µM), for the others: top-dose activity change, negative = cytotoxicity, most hits filed as inhibitors; 94,000 compounds, 6.6% hits; note: % is set by controls: 0 for no effect and ±100 for the full control effect; nearly all actives have a fitted effect of over 60% in size
#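 HEK 293 seeded at 250 cells/well receive compound via pintool. After 48 or 72 hr at 37 degree Celsius, 5% CO2 and 95% humidity, CellTiter-Glo is dispensed and luminescence read following 10 min at room temperature.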
# hNpr1 antagonist = Natriuretic polypeptide receptor (hNpr1) antagonism - Primary qHTS; AID 1347048, 2019; Atrial natriuretic peptide receptor 1 (Homo sapiens), P16066; 76,000 compounds, 1.6% hits; HEK293 hNpr1 GloSensor cGMP, ANP-stimulated luminescence; Potency, µM (series often up to 46.3 µM), for the others: top-dose activity change, negative = inhibition, usual class: inhibitors; calls by dose curve; note: % is set by controls: 0 for no effect and ±100 for the full control effect; nearly all actives have a fitted effect of over 60% in size
#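 HEK293 cells stably expressing human Npr1 and cGMP GloSensor pGS-40F, loaded 2 h with 2% GloSensor reagent, given compound 30 min at room temperature. Luminescence read before and 20 min after 0.1 nM hNppA.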
# NPR1 antag cnf = Natriuretic polypeptide receptor (hNpr1) antagonism - Confirmation. shares compounds with hNpr1 antagonist. HEK293 hNpr1 cGMP GloSensor luminescence, ANP-stimulated. Potency, µM (highest dose often 57.6 µM), for the others: at the highest dose activity change, negative = inhibition, usual class: inhibitors. 1,400 compounds, 76% hits. AID 1347044, 2019; calls by dose curve; note: nearly all actives have a fitted effect of over 70% in size
# Npr2 selectivity = Natriuretic polypeptide receptor (hNpr2) antagonism - Subtype selectivity assay; Potency, µM (doses to about 57.6 µM), for inactives: at the highest dose activity change, negative = inhibition, hits mostly inhibitors; AID 1347046, 2019; HEK293 hNpr2 GloSensor cGMP luminescence, CNP-stimulated; 1,400 compounds, 67% hits; shares compounds with hNpr1 antagonist; calls by dose curve; note: nearly all actives have a fitted effect of over 70% in size
# FLuc inh counter = Natriuretic polypeptide receptor (hNpr1) antagonism - Confirmation firefly luciferase (FLuc) inhibition counterscreen. shares compounds with hNpr1 antagonist. purified FLuc enzyme, luminescence, Km substrate. Potency, µM (top dose mostly 57.6 µM), inactives show top-dose activity change, negative = inhibition, actives largely listed as inhibitors. 1,400 compounds, 0.7% hits. AID 1347047, 2019; note: 0% is about no effect
# GloSensor cGMP = Natriuretic polypeptide receptor (hNpr1) antagonism - Counterscreen GloSensor control cell line | shares compounds with hNpr1 antagonist | HEK293 GloSensor cGMP, SNP-stimulated, luminescence | Potency, µM (series often up to 57.6 µM), inactives show at the highest dose activity change, negative = inhibition, hits mostly inhibitors | 1,400 compounds, 69% hits; calls by dose curve; note: % is set by controls: 0 for no effect and ±100 for the full control effect; nearly all actives have a fitted effect of over 70% in size
# * hit, by the source's call; i = inactive; ? = inconclusive; . = no result given; [ ] = dose if it differs, or a comment. Rows were chosen to be rich in hits. Some 10% of all compounds tested hit in one or more screens of this group. Unless noted, calls come from the whole dose curve; as a rule, active = well fitted curve in the direction sought with a large enough effect; inconclusive = small, poorly fitted or top-dose-only effect, or another doubt; inactive = no such curve, though single readings can be large; an effect the other way counts as inactive or inconclusive. Potency is the fitted concentration of half-maximal effect.
SMILES,NIH3T3 tox,Luciferase inh,GPT2 inh,HEK cytotox,hNpr1 antagonist,NPR1 antag cnf,Npr2 selectivity,FLuc inh counter,GloSensor cGMP
Cc1cc(=O)n(CC(=O)Nc2ccc(Cl)cc2)c(N2CCc3ccccc3C2)n1,?,i,i,?,-16%,.,.,.,.
Cn1nccc1C(=O)NC1CCCN(c2cc(-c3ccc(Cl)cc3)[nH]n2)C1 (stereo unspecified),?,?,-26%,?,-8%,.,.,.,.
COc1ccc(-c2noc(CC3CCN(C(=O)Cc4ccc(OC)c(Cl)c4)CC3)n2)cc1,?,i,-1%,?,13µM*,24µM*,24µM*,0%,17µM*
Cc1cc(C)cc(-c2cccc(CN)c2)c1,40µM*,.,i,56µM*,.,35µM*,31µM*,5%[86.2 µM],?
CC(C)(C)c1ccc(-c2cc(C[C@H]3CNCC[C@H]3CC(=O)Nc3ccccc3)no2)cc1,?,i,-8%[88.5 µM],?,-10%[70.6 µM],.,.,.,.
COc1ccc(-c2noc(CC3CCN(C(=O)C4(c5ccc(OC)cc5)CC4)CC3)n2)cc1,?,i,i,?,1.4µM*,2.7µM*,3.4µM*,4%,3.1µM*
Cn1ncc2c(C(=O)NCCCc3ccccc3)cc(-c3ccccc3)nc21,-13%,.,i,?,.,.,.,.,.
CSc1ccc(-c2cccc(C(=O)NCCN[S+](=O)([O-])c3c(C)noc3C)c2)cc1,?,.,-11%,?,.,.,.,.,.
O=C(Nc1ccc(Cl)cc1)c1nc2c(o1)CCN(Cc1ccc3cn[nH]c3c1)CC2,?,i,-13%[88.5 µM],45µM*,0.56µM*,3.5µM*,4µM*,-3%[86.2 µM],4µM*
COc1ccc(CC(=O)N2CCC(Cc3nc(-c4ccccc4)no3)CC2)cc1Cl,35µM*,i,i,?,13µM*,24µM*,27µM*,2%,24µM*
O=C(Nc1ccc(Oc2ccccc2)cc1)O[C@@H]1CO[C@H]2[C@@H]1OC[C@@H]2NC(=S)Nc1ccccc1,?,i,i,?,11µM*,9.7µM*,12µM*,-8%,6.9µM*
COC(=O)CNC(=O)c1cc(-c2ccccc2F)nc2c1cnn2C,?,.,.,-16%[172 µM],.,.,.,.,.
Cc1ccc(NC(=O)Cn2c(N3CCC(C)CC3)nc(C)cc2=O)c(C)c1,?,i,i,?,-2%,.,.,.,.
CCOc1ccc(C(=O)N2CCCN(c3cc(-c4ccc(F)cc4)[nH]n3)CC2)cc1,?,i,?,32µM*,22µM*,27µM*,?,0%,22µM*
